PubChem BioAssay AID1159580 (chemical genetic matrix, 2015)
The campaign covered roughly 5,500 compounds. About 2,000 (36%) were called active. Inconclusive results (about 18%) are left out. Cut-off read from the data, not from the text of the source: active = normalized growth mostly below about 0.91 (no sharp cut-off); inconclusive = no clear call, values can overlap the other calls; inactive = mostly above about 0.92. The list shows a part of the results.

Test: chemical genetic growth profiling, strain panel (AID 1159580);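 note: tested at 20 µM; growth read once vehicle control cultures reached saturation at 30 °C; 1 = growth at the plate median or of vehicle wells; lower values mean less growth of the strain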
Conditions: growth OD

Measured: normalized growth

COC1=CC(=O)C[C@@H](C)[C@]12Oc1c(Cl)c(OC)cc(OC)c1C2=O
inactive: S. cerevisiae deletion strains, locus YJR075W, strain HOC1, stronger effect = lower value 1.03 | S. cerevisiae deletion strains, locus YKL009W, strain mrt4, stronger effect = lower value 1 | S. cerevisiae deletion strains, locus YKL068W, stronger effect = lower value 0.986 | S. cerevisiae deletion strains, locus YKL085W, strain MDH1 (second series), stronger effect = lower value 0.989 | S. cerevisiae deletion strains, locus YKL085W, strain MDH1, stronger effect = lower value 0.989 | S. cerevisiae deletion strains, locus YKL160W, strain elf1, stronger effect = lower value 1.02 | S. cerevisiae deletion strains, locus YKL190W, strain CNB1, stronger effect = lower value 1 | S. cerevisiae deletion strains, locus YKR001C, strain vps1, stronger effect = lower value 0.995 | S. cerevisiae deletion strains, locus YKR026C, strain gcn3, stronger effect = lower value 0.979 | S. cerevisiae deletion strains, locus YKR091W, strain srl3, stronger effect = lower value 0.989 | S. cerevisiae deletion strains, locus YLL001W, strain dnm1, stronger effect = lower value 0.984 | S. cerevisiae deletion strains, locus YLL026W, stronger effect = lower value 0.984 | S. cerevisiae deletion strains, locus YLL041C, strain sdh2, stronger effect = lower value 0.996 | S. cerevisiae deletion strains, locus YLR027C, strain aat2, stronger effect = lower value 0.993 | S. cerevisiae deletion strains, locus YLR039C, strain RIC1, stronger effect = lower value 0.983 | S. cerevisiae deletion strains, locus YLR058C, strain SHM2, stronger effect = lower value 0.996 | S. cerevisiae deletion strains, locus YLR102C, strain apc9, stronger effect = lower value 1 | S. cerevisiae deletion strains, locus YLR113W, strain HOG1, stronger effect = lower value 1 | S. cerevisiae deletion strains, locus YLR221C, strain rsa3, stronger effect = lower value 0.956 | S. cerevisiae deletion strains, locus YLR258W, strain gsy2, stronger effect = lower value 0.982 | S. cerevisiae deletion strains, locus YLR262C, strain YPT6 (second series), stronger effect = lower value 0.967 | S. cerevisiae deletion strains, locus YLR262C, strain YPT6, stronger effect = lower value 0.936 | S. cerevisiae deletion strains, locus YLR268W, strain sec22, stronger effect = lower value 0.994 | S. cerevisiae deletion strains, locus YLR320W, strain mms22, stronger effect = lower value 0.982 | S. cerevisiae deletion strains, locus YLR330W, strain CHS5, stronger effect = lower value 0.994 | S. cerevisiae deletion strains, locus YLR342W, strain FKS1 (second series), stronger effect = lower value 0.979 | S. cerevisiae deletion strains, locus YLR342W, strain FKS1, stronger effect = lower value 0.972 | S. cerevisiae deletion strains, locus YLR357W, strain rsc2, stronger effect = lower value 1.01 | S. cerevisiae deletion strains, locus YLR370C, strain arc18, stronger effect = lower value 0.943 | S. cerevisiae deletion strains, locus YLR371W, strain rom2, stronger effect = lower value 0.987 | S. cerevisiae deletion strains, locus YLR384C, strain iki3, stronger effect = lower value 0.993 | S. cerevisiae deletion strains, locus YLR418C, strain cdc73, stronger effect = lower value 0.987 | S. cerevisiae deletion strains, locus YML016C, strain PPZ1, stronger effect = lower value 0.991 | S. cerevisiae deletion strains, locus YML032C, strain rad52, stronger effect = lower value 0.986 | S. cerevisiae deletion strains, locus YML120C, strain ndi1, stronger effect = lower value 0.951 | S. cerevisiae deletion strains, locus YML124C, strain tub3, stronger effect = lower value 0.99 | S. cerevisiae deletion strains, locus YMR058W, strain fet3, stronger effect = lower value 0.999 | S. cerevisiae deletion strains, locus YMR078C, strain ctf18, stronger effect = lower value 0.987 | S. cerevisiae deletion strains, locus YMR125W, strain sto1, stronger effect = lower value 0.988 | S. cerevisiae deletion strains, locus YMR129W, stronger effect = lower value 0.983 | S. cerevisiae deletion strains, locus YMR205C, strain PFK2, stronger effect = lower value 1.01 | S. cerevisiae deletion strains, locus YMR223W, strain ubp8, stronger effect = lower value 0.988 | S. cerevisiae deletion strains, locus YMR231W, strain pep5, stronger effect = lower value 0.991 | S. cerevisiae deletion strains, locus YMR263W, strain SAP30, stronger effect = lower value 1.01 | S. cerevisiae deletion strains, locus YMR307W, strain GAS1, stronger effect = lower value 0.847 | S. cerevisiae deletion strains, locus YNL067W, strain RPL9B, stronger effect = lower value 1.04 | S. cerevisiae deletion strains, locus YNL071W, strain lat1, stronger effect = lower value 0.992 | S. cerevisiae deletion strains, locus YNL128W, strain TEP1, stronger effect = lower value 1 | S. cerevisiae deletion strains, locus YNL153C, strain GIM3, stronger effect = lower value 1.04 | S. cerevisiae deletion strains, locus YNL183C, strain NPR1, stronger effect = lower value 0.958 | S. cerevisiae deletion strains, locus YNL209W, strain ssb2, stronger effect = lower value 0.984 | S. cerevisiae deletion strains, locus YNL233W, strain BNI4, stronger effect = lower value 1.06 | S. cerevisiae deletion strains, locus YNL248C, strain rpa49, stronger effect = lower value 1.05 | S. cerevisiae deletion strains, locus YNL250W, strain rad50, stronger effect = lower value 1 | S. cerevisiae deletion strains, locus YNL271C, strain bni1, stronger effect = lower value 0.99 | S. cerevisiae deletion strains, locus YNL298W, strain CLA4, stronger effect = lower value 0.995 | S. cerevisiae deletion strains, locus YNL307C, strain MCK1, stronger effect = lower value 1 | S. cerevisiae deletion strains, locus YNL322C, strain KRE1 (second series), stronger effect = lower value 0.991 | S. cerevisiae deletion strains, locus YNL322C, strain KRE1, stronger effect = lower value 1 | S. cerevisiae deletion strains, locus YNR049C, strain mso1, stronger effect = lower value 0.98 | S. cerevisiae deletion strains, locus YNR052C, strain pop2, stronger effect = lower value 0.999 | S. cerevisiae deletion strains, locus YOL006C, strain TOP1, stronger effect = lower value 1.11 | S. cerevisiae deletion strains, locus YOL012C, strain htz1 0.916 | S. cerevisiae deletion strains, locus YOL147C, strain pex11, stronger effect = lower value 0.993 | S. cerevisiae deletion strains, locus YOR001W, strain rrp6, stronger effect = lower value 0.967 | S. cerevisiae deletion strains, locus YOR061W, strain CKA2, stronger effect = lower value 0.968 | S. cerevisiae deletion strains, locus YOR069W, strain VPS5, stronger effect = lower value 0.993 | S. cerevisiae deletion strains, locus YOR070C, strain gyp1, stronger effect = lower value 0.977 | S. cerevisiae deletion strains, locus YOR080W, strain dia2, stronger effect = lower value 0.982 | S. cerevisiae deletion strains, locus YOR083W, strain WHI5, stronger effect = lower value 1.02 | S. cerevisiae deletion strains, locus YOR106W, strain vam3, stronger effect = lower value 1 | S. cerevisiae deletion strains, locus YOR136W, strain idh2, stronger effect = lower value 1 | S. cerevisiae deletion strains, locus YOR144C, strain elg1, stronger effect = lower value 0.988 | S. cerevisiae deletion strains, locus YOR184W, strain ser1, stronger effect = lower value 0.991 | S. cerevisiae deletion strains, locus YOR231W, strain MKK1, stronger effect = lower value 1.01 | S. cerevisiae deletion strains, locus YOR265W, strain rbl2, stronger effect = lower value 0.978 | S. cerevisiae deletion strains, locus YOR270C, strain vph1, stronger effect = lower value 0.952 | S. cerevisiae deletion strains, locus YOR290C, strain snf2, stronger effect = lower value 1.03 | S. cerevisiae deletion strains, locus YOR316C, strain cot1, stronger effect = lower value 0.992 | S. cerevisiae deletion strains, locus YPL051W, strain arl3, stronger effect = lower value 1.02 | S. cerevisiae deletion strains, locus YPL055C, strain LGE1, stronger effect = lower value 0.985 | S. cerevisiae deletion strains, locus YPL078C, strain atp4, stronger effect = lower value 1.03 | S. cerevisiae deletion strains, locus YPL106C, strain sse1, stronger effect = lower value 0.964 | S. cerevisiae deletion strains, locus YPL240C, strain hsp82, stronger effect = lower value 0.988 | S. cerevisiae deletion strains, locus YPL241C, strain CIN2, stronger effect = lower value 0.992 | S. cerevisiae deletion strains, locus YPL256C, strain CLN2, stronger effect = lower value 0.985 | S. cerevisiae deletion strains, locus YPR119W, strain clb2, stronger effect = lower value 0.99 | S. cerevisiae deletion strains, locus YPR141C, strain kar3, stronger effect = lower value 0.978 | S. cerevisiae deletion strains, locus YPR163C, strain tif3, stronger effect = lower value 0.98 | S. cerevisiae deletion strains, locus YPR167C, strain met16, stronger effect = lower value 0.99 | S. cerevisiae deletion strains, strain wtn01, stronger effect = lower value 0.998 | S. cerevisiae strains, strain wild type, stronger effect = lower value 0.988
